tim10-1 inh = growth inhibitors of tim10-1 mutant yeast, primary screen, luminescence, uHTS; S. cerevisiae tim10-1 ts strain growth, BacTiter-Glo, 24 h; inhibition, % at 20 µM; 2.2% of 330,000 active;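 active = inhibition of at least 40%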;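 also: mutant grown at 25 °C; 0% = DMSO wells with yeast and 100% = wells holding no yeast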
V-ATPase pHluor = regulators of yeast V-ATPase proton pumping, primary screen, pHLuorin cytosolic pH fluorescence; 0.37% of 350,000 active; response, % at 10 µM; AID 504577, 2011; S. cerevisiae; in the data active = response mostly above about 7.3%, no sharp cut-off; inactive = mostly below about 5.4%; also: actives read high
TIM10 inh = growth inhibitors of isogenic TIM10 control yeast, primary screen, counter-screen for tim10-1 yeast inhibitor project, luminescence, uHTS. S. cerevisiae TIM10 strain growth, BacTiter-Glo luminescence, 24 h. AID 463195, 2010. inhibition, % at 10 µM. 1.4% of 330,000 active;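 active = inhibition of 40% or more at the single tested concentration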;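 also: wild-type TIM10 isogenic control strain grown at permissive 25 °C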
NALP3 yeast inh = NALP3 inflammasome inhibitors in reconstituted yeast, primary screen, luminescence, uHTS; AID 2825, 2010; inhibition, % at 10 µM; Yeast reconstituted NLRP3/ASC/caspase-1, beta-gal luminescence, 24 h; 0.39% of 330,000 active;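 active = inhibition of 50% or more; inactive = inhibition below 50%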;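 also: plate controls were induced DMSO wells for no effect and uninduced yeast grown without galactose for full effect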
NALP1 inh = NALP1 inflammasome inhibitors in reconstituted yeast, colorimetric, S. cerevisiae, triplicate retest | 0.61% of 280,000 active | S. cerevisiae NALP1/ASC/caspase-1 growth, X-gal OD620, 72 h | inhibition, % at 10 µM; in the data active = inhibition mostly above about 24%, no sharp cut-off; inactive = mostly below about 32%
tim23-1 inh = growth inhibitors of tim23-1 mutant yeast, primary screen, luminescence, uHTS | inhibition, % at 20 µM | 1.3% of 330,000 active | S. cerevisiae tim23-1 growth, BacTiter-Glo luminescence, 24 h | AID 463212, 2010;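 active = growth inhibition of the mutant yeast at or above 50%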;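 also: temperature-sensitive mutant grown at 25 °C; plate controls were DMSO-treated mutant yeast for no effect and medium wells lacking yeast for full effect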
tim10-1 conf = growth inhibitors of tim10-1 mutant yeast, confirmation, single concentration, luminescence, S. cerevisiae | shares compounds with tim10-1 inh | S. cerevisiae tim10-1 ts strain growth, BacTiter-Glo, 24 h | inhibition, % at 20 µM | 56% of 7,400 active | AID 463213, 2010;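 active = inhibition of yeast growth at or above a set limit in either of two repeat tests at 20 µM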;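 also: tim10-1 mutant grown at permissive 25 °C to find synthetic lethal compounds; 0% = DMSO yeast wells and 100% = medium wells without yeast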
Starred values were filed as active, the others as inactive; . = no result given. Compounds with a hit are over-represented: about 4.2% of the library has one in this group of screens.

SMILES	tim10-1 inh	V-ATPase pHluor	TIM10 inh	NALP3 yeast inh	NALP1 inh	tim23-1 inh	tim10-1 conf
c1cncc(-c2nc(NCc3ccco3)c3ccccc3n2)c1	41*	5	16	6	22	30	37*
COc1ccc(/C=C2\SC(N3CCCCC3)=NC2=O)cc1	47*	3	31	35	-13	46	44*
Cc1cccc(NC(=O)C(C)Sc2nc3nc(C)cc(C)n3n2)c1 (centres undefined)	-7	-2	-14	16	.	4	.
O=C(O)CCCc1ccc2ccc3cccc4ccc1c2c34	43*	-2	19	48	13	42	25
CC1(C)C(=O)C=C(N2CCCCC2)c2ccccc21	.	-3	.	.	.	.	.
COc1ccc(S(=O)(=O)N2CCN(C(=O)N3CCOCC3)C2C)cc1 (centres undefined)	7	-3	5	3	-7	1	.
CCCc1cc(C(=O)Nc2cccc([N+](=O)[O-])c2)cs1	41*	-1	25	6	27	41	31*
O=C(Oc1cc2oc(=O)c3c(c2cc1Cl)CCCC3)c1cccs1	43*	0	23	25	16	31	17
Cc1nc2cc(NS(=O)(=O)c3c(C)c(C)cc(C)c3C)ccc2s1	42*	-1	30	11	-78	29	33*
CCOC(=O)c1c(O)c2cc(Cl)ccc2n(CC)c1=O	5	-3	-21	16	49	10	.
CC1=CC(C)(C)Nc2ccc(OC(=O)CN3C(=O)c4ccccc4C3=O)cc21	47*	2	16	9	64*	42	32*
COc1ccc(-c2nc3n(c(=O)c2C#N)CCCS3)cc1	7	0	8	2	-3	-12	.
CC1Cc2ccccc2N1C(=O)CSc1nnnn1Cc1ccccc1 (centres undefined)	60*	0	38	10	1	39	45*
COc1ccccc1OCc1nc(C#N)c(N2CCCC2)o1	6	2	-3	25	3	16	.
Cc1cccc(CSCCNC(=O)CSCc2ccc([N+](=O)[O-])cc2)c1	46*	-3	20	15	21	30	28
Cc1ccc2[nH]c(C)c(/C=C/c3cc[n+](C)cc3)c2c1	51*	0	33	13	0	27	23
COc1ccc(OCCC(=O)OCC(=O)NC2CCCCCCC2)cc1	43*	1	24	4	6	38	40*
COc1ccc(NC(=O)c2ccsc2NC(C)=O)cc1	25	2	23	10	3	17	.
Cc1cccc(NC(=O)Cc2nc(-c3c[nH]c(C(=O)N4CCCC4)c3)cs2)c1	26	3	2	11	.	24	.
CCCCCCCn1c2c(c(=N)c3ccccc31)CCC2	8	4	14	4	24	4	.
O=C(CSc1nc2ccccc2s1)CSc1nc2ccccc2s1	2	0	-12	16	24	-3	.
O=C(Nc1ncc2c(n1)-c1ccccc1CC2)c1ccccc1	47*	3	12	9	-13	39	29
CCCCNC(=O)O/N=C(\N)CS(=O)(=O)C(C)(C)C	8	-4	9	17	15	12	.
O=C1CSC(c2cccc([N+](=O)[O-])c2)N1CCc1ccccc1 (centres undefined)	8	1	0	7	13	23	.
Cc1ccc(-c2c(C)n([O-])c3c([n+]2=O)CCCCC3)cc1	14	-1	5	0	32	13	.
SMILES	tim10-1 inh	V-ATPase pHluor	TIM10 inh	NALP3 yeast inh	NALP1 inh	tim23-1 inh	tim10-1 conf
COc1cccc(C(=O)/C=C/c2ccc(OCC#N)c(OC)c2)c1	43*	2	38	12	16	38	31
CCN1C(=O)[C@H]2[C@@H](c3ccc(Cl)cc3)N3C(=O)CN(CC4CC4)C(=O)[C@@]3(Cc3ccccc3)[C@H]2C1=O	-7	-1	-1	1	6	-12	.
O=C(O)COc1ccccc1C(Nc1cccnc1)c1cc(Cl)c2cccnc2c1O (centres undefined)	-1	-2	22	17	17	10	.
CCOC(=O)CC(=O)CSc1nc2c(c(-c3cccs3)c1C#N)CCC2	42*	-4	26	14	.	41	33*
COc1ccc([N+](=O)[O-])cc1NCc1ccccc1C	18	-1	13	2	-2	34	.
CCN1CCN(CCCNC(=O)c2cc3cc4ccc(OC)cc4nc3o2)CC1	16	-1	11	5	30	39	.
CCCCN1C2CCCC1CC(NC(=O)c1cccc(Cl)c1)C2 (centres undefined)	0	0	-8	2	16	7	.
Cc1nn(-c2ccc(F)cc2F)c2c1-c1nc(N3CCCC3)ncc1CC2	45*	2	35	9	-15	28	20
COc1ccc(-n2ncc3c2CC(C)(C)CC3NC(=O)c2oc(C)cc2C)cc1 (centres undefined)	44*	-2	14	-5	1	36	11
CCCCNC(=S)Nc1ccc(Oc2ccccc2)cc1	16	4	17	46	-17	42	.
CC(C)c1cc2c(c(O)c1O)[C@@]13CCCC(C)(C)C1CC2OC3=O (some centres undefined)	43*	-1	13	30	-4	28	35*
N#Cc1nc(-c2ccc(Cl)cc2)oc1NCC1CCCO1 (centres undefined)	-5	1	0	14	-10	16	.
CCCCn1c(N)c(N(CC(C)C)C(=O)c2cc(S(=O)(=O)N3CCCCC3)ccc2C)c(=O)[nH]c1=O	15	4	7	4	.	18	.
COc1ccc(C(=O)Nc2cc3c(cc2N2CCCCC2)n(C)c(=O)n3C)cc1OC	48*	-3	12	7	18	48	8
CCC(C)c1ccc(NC(=O)Nc2cccnc2)cc1 (centres undefined)	43*	1	26	-10	-5	36	33*
COc1ccc([N+](=O)[O-])cc1N(CC(O)CN1C(=O)NC(C)(C)C1=O)S(=O)(=O)c1ccccc1 (centres undefined)	7	4	7	15	14	10	.
Cc1ccc(C2=NN(C(=O)CN3CCN(C4CCS(=O)(=O)C4)CC3)C(c3ccco3)C2)cc1 (centres undefined)	4	0	-1	14	.	9	.
COCCCn1c(C)cc(C(=O)COC(=O)C23CC4CC(CC(O)(C4)C2)C3)c1C	9	0	0	12	.	22	.
O=C(COc1ccc(Br)cc1)NCCNC(=O)c1ccccn1	6	1	7	13	-5	8	.

Screens as filed in PubChem BioAssay.
